# Results published in the supplement of paper PMC6555819.
# Tests used:
# Assay in all cases: PBM binding z-score (relative to random genomic background probes); higher = stronger binding; sequences stand for … in GC…GCGATTGACAGCGTAGAATGAAGG
# [1] = tested on: FXR:RXRa (NR concentration 270 nM, RXRa partner concentration 90 nM)
# Method in brief: (§1)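 The probes on custom Agilent 4×180K protein-binding microarrays were double-stranded, with 34-nt variable regions bearing direct-repeat seeds, single-nucleotide variants, half-site ablations and random human genomic background sequences. Incubation lasted 1 h with ligand-free nuclear receptor dimers in PBS pH 7.4, 2% milk, 0.02% Triton X-100, 1 mM DTT, 0.2 mg/mL BSA and 0.4 mg/ml salmon testes DNA. Antibodies against each partner (one per run) detected bound dimers, and fluorescence scans were regression-normalized. Binding z-scores take the random background probes as reference.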
# [2] = tested on: LXRa:RXRa (NR concentration 270 nM, RXRa partner concentration 90 nM)
# Method in brief: as §1
# [3] = tested on: LXRa homodimer (NR concentration 270 nM)
# Method in brief: as §1
# [4] = tested on: LXRb:RXRa (NR concentration 270 nM, RXRa partner concentration 90 nM)
# Method in brief: as §1
# [5] = tested on: LXRb homodimer (NR concentration 270 nM)
# Method in brief: as §1
# [6] = tested on: PPARa:RXRa (NR concentration 270 nM, RXRa partner concentration 90 nM)
# Method in brief: as §1
# [7] = tested on: PPARg:RXRa (NR concentration 180 nM, RXRa partner concentration 90 nM)
# Method in brief: as §1
# [8] = tested on: PPARg:RXRa 270nM:90nM, anti-RXR (NR concentration 270 nM, RXRa partner concentration 90 nM)
# Method in brief: as §1
# [9] = tested on: PPARg:RXRa 30nM:10nM, anti-RXR (NR concentration 30 nM, RXRa partner concentration 10 nM)
# Method in brief: as §1
# [10] = tested on: PPARg:RXRa 90nM:30nM, anti-RXR (NR concentration 90 nM, RXRa partner concentration 30 nM)
# Method in brief: as §1
Sequence,PBM binding z-score [1],PBM binding z-score [2],PBM binding z-score [3],PBM binding z-score [4],PBM binding z-score [5],PBM binding z-score [6],PBM binding z-score [7],PBM binding z-score [8],PBM binding z-score [9],PBM binding z-score [10]
GCTAGTCGGTCAGTAAAAGGTCACACACCGGTCG,4.06,4.97,5.34,4.32,0.747,4.67,3.19,4.83,2.43,4.01
GCGACTGGGGCAAAGCCGGTTACCATAAGGTTGG,-0.281,-0.532,-0.832,-0.581,-1.01,0.472,0.627,0.491,-0.849,-0.0511
ATCGATAGGTCGACGAGGTGAGTATACACCGTTT,0.682,0.624,-0.525,0.484,0.0439,1.69,1.15,0.567,0.467,0.349
CGAACTAGGTCAGAACATGACAGTGAAGGATGAT,0.703,0.762,-0.0558,0.426,-0.161,3.07,5.35,4.49,2.05,3.4
ATCTCTAAGTAACAAGTTCAGTGAAAGAGAGGAC,0.888,0.954,0.532,0.595,0.901,0.572,0.408,0.672,0.701,0.344
GATACAGGGTCAAGGCCACAGTACGCGTATTGAT,6.86,4.11,0.0617,3.76,-0.0921,5.98,6.37,5.82,2.54,4.69
AATACAGGGTCACAAGGCCAGAGTAGGTACGAAT,6.89,5.61,1.21,4.47,1.18,5.99,7.38,6.69,3.96,5.46
AGCATGAGGTTATACGTAGATCAGGGAAGAAAGT,1.93,1.8,0.246,1.47,0.257,2.43,0.933,0.729,0.259,0.586
GATACAGGGTCAGCTAGAGGACAGAGTATGGAAA,4.89,3.3,-0.154,2.61,-0.241,4.58,3.93,3.23,1.06,2.12
ATAGGTAGGTTAGCTGGGGTCATTCAGACTAGGC,4.92,5.76,2.97,4.81,1.29,4.82,2.59,3.65,1.45,2.69
TCGAGTAGGTTAGTCGGGCCATTCAGCCAACATA,-0.164,-0.373,-0.481,-0.437,-1.41,0.324,-0.134,0.911,0.94,0.798
CCGACTGGGGCAGAAGGTTACCATAAGCCAGCCC,-0.0856,1.46,-0.41,0.494,-1.21,1.43,1.92,3.09,0.815,2.15
CCAGACAGGTGAGAAGGTAACTCACCCTCGATTA,-0.00684,0.259,-0.0683,0.491,-0.394,1.09,0.731,0.509,-0.0353,-0.0765
TATACAGGGTCAAAGGCTAGAGTACGAATGTCGA,7.16,6.17,2.74,4.84,2.57,5.93,7.9,7.07,5,6.71
TATACAGGGTCATAGGCCAGAGTACGAATGTCGA,6.89,6,1.98,4.45,1.7,5.81,7.21,6.45,3.76,5.8
GCGACTGGGGCATCAGCAGGTTACCAAAACTTAA,-0.46,-0.0944,-0.294,0.621,-0.676,1.34,0.564,0.743,-0.555,-0.000266
GGAACGAGGGGAAAGTTGATAGCATCTGTCGACG,-0.0769,-0.0261,-0.204,0.087,0.0705,2.88,4.27,6.01,3.53,6.53
CGTCCAAGGTCATAGAAGGTCAGTGAAGACAGAT,7.45,7.22,4.12,5.81,0.783,5.53,5.05,5.64,2.37,4.36
CGTCTAAGGTCAGAGAGGTCAGTGAATGCCGAGT,6.73,5.75,3.47,5.03,0.521,5.48,4.02,5.03,1.38,3.5
CCTTACGGGACACTCCAGGTTATAGCATCGGAGT,0.0463,0.511,0.714,-0.359,-0.449,0.0174,0.619,-0.335,-0.0425,-0.27
ACTAATAGTTGAGACGAGGGCAACCGATAGGTTG,0.996,0.527,-0.147,0.288,0.0115,0.669,0.841,-0.0729,0.0984,0.103
CGAACTAGGTCAGAACAGGACCGTGAAGGATGAT,0.998,0.352,-0.566,0.148,-0.568,2.94,5.07,4.33,1.63,3.44
CCTACTGGGCCATCGGGTCATTGATATCAACGTT,1.37,1.03,-0.0763,1.51,-0.423,3.29,3.03,4.12,1.34,3.22
TCTAGTTGGTCACGGAGGTCAGACACGACGGGTA,2.17,2.33,1.51,2.23,0.127,2.88,2.45,2.97,3.26,3.11

Sequence,PBM binding z-score [1],PBM binding z-score [2],PBM binding z-score [3],PBM binding z-score [4],PBM binding z-score [5],PBM binding z-score [6],PBM binding z-score [7],PBM binding z-score [8],PBM binding z-score [9],PBM binding z-score [10]
CTCGAAGGGTCGTGCTCAGGTGAGTATACCAAAC,2.01,1.45,-0.37,1.52,-0.487,2.89,0.441,1.12,-0.0599,0.72
AGACTGAGGTTAAGATCAGGGAAACAGAATACAT,2.11,1.75,-0.133,1.6,-0.417,2.92,1.21,1.18,0.748,0.879
GCTTACGGGTCAGAGGTTATAGCATGAATAGAAT,5.2,3.46,0.404,3.77,0.261,5.92,9.08,7.82,6.2,8.57
TCTTGTAGATCAGCAGGTTAAGAACGCTGGCCAA,-0.138,-0.0946,-0.388,0.178,-0.52,0.745,-0.296,1.38,2.39,1.59
CTCGCAAGGTCGGTTGAGGTGAGTATACGGATAA,0.755,0.469,-0.26,0.374,-0.72,1.3,-0.0433,0.131,-0.357,-0.159
ATATGTAGCTTATCGGGTCATTCAGTTTGCGCAT,2.02,2.21,1.13,2.2,1.08,2.5,0.837,0.994,0.318,0.857
GATACAGGGTCAGCTAGAGGCCCGAGTATGGAAA,4.27,2.31,-0.511,1.8,-0.813,4.42,3.6,3.1,0.492,1.92
CCTCGGAGCACAGAAGGTCAGAGCTGTCCGCTTT,1.68,2.17,0.231,1.21,-0.905,1.97,-0.336,0.536,-1.06,-0.433
CAAACTAGGTCACGAAAGTTCAAAGTCGAATGAC,6.48,7.84,8.43,6.15,1.48,6.14,9.94,8.29,6.58,8.35
AGAATGAGGTTACCAAAGATCAGAGAAACGCTTG,2.03,6.18,0.173,3.6,-0.0648,3.32,2.75,2.19,0.774,1.78
CGAACGAGGGCATTAGTTGATAGCAAATGCCGAT,0.0908,-0.0116,-0.501,-0.0875,-0.766,0.595,0.83,0.432,0.0228,-0.0505
ATCGAAAGGTCGACGAGGTGAGTGTACACCGTTT,4.72,3.35,0.236,2.78,0.198,4.42,2.9,3.72,1.14,2.63
TCTATTAGTTGATTAGGGCAGCCGAAACAGCGGA,0.608,0.627,0.0696,0.52,0.663,1.01,0.0121,1.92,3.66,2.93
CAGCGTAGGTCAGGGCCAGTATAGGAGGAACGTT,1.79,1.23,-0.344,0.759,-1.03,2.46,0.896,0.918,-0.272,0.0961
CGTCCAACGTCAATGCTAGGTCAGTGAAAGCATT,-0.119,0.271,0.545,0.323,-0.372,0.371,-0.0757,-0.424,-0.443,-0.334
ATATGTAGGTTAAGGGTAATTCAGGTTGGTTCGC,1.39,2.14,1.04,1.72,0.767,4.6,8.65,7.77,8.77,8.33
CCTAGCAGGCCAATCTGGGTTACTCAAGGCTTGA,0.0367,-0.0703,-0.681,-0.364,-1.09,1.18,0.194,0.0942,-1.01,-0.507
TCTATTAGTAGATTAGGGCAACCGAAACAGCGGA,0.325,0.084,-0.337,0.176,0.298,0.659,0.254,1.64,3.45,2.5
CCTTACGGGGCAAGGTTATAGCACGGGTGGTACG,0.333,0.325,-0.577,0.153,-0.736,1.33,0.791,0.819,-0.199,0.442
CCTACTGGGCCAACAGGTCATTGATATCAACGTT,1.42,1.52,1.37,1.98,-0.204,3.21,4.01,4.41,2.65,4.24
TGAATGAGGTTTTAAGATCAGGGAACGTTGCAAA,-0.288,-0.516,-0.631,-0.358,-0.602,0.0128,-0.186,0.12,0.000594,0.043
CCGACTGGGTCATAAGGTTACCATAAGCCAGCCC,2.99,3.47,-0.00526,2.23,-0.614,4.14,5.19,5.46,2.95,4.86
GATACAGGGTCAACGCCAGAGTACGCGTATTGAT,7,4.57,-0.128,3.91,0.0606,5.69,6.17,5.78,2.67,4.5
TAGCCTAGGACATGGGCCAGTATACCACGCGAAC,-0.615,-0.64,-0.616,-0.618,-0.673,-0.454,0.715,-0.284,-0.595,-0.49
